Results filed as inconclusive are left out. The source made the active and inactive calls. Calls follow the shape of the dose curve; as a rule, active = well fitted curve in the direction sought with a large enough effect; inconclusive = small, poorly fitted or top-dose-only effect, or another doubt; inactive = no such curve, though single readings can be large; an effect the other way counts as inactive or inconclusive.

Assay [1] is described as follows: qHTS of pediatric cancer cell lines to identify multiple opportunities for drug repurposing: Primary screen for OHS-50 cells (AID 1347103). Also: nearly all actives have a fitted effect of over 40% in size. Also: potency is read from the fitted curve at half-maximal effect. A digest of the protocol:
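Cells (500-1,000/well) rested 5 h, then received compounds for 48 h; metabolically active cells were measured by CellTiter-Glo luminescence. Final concentrations spanned up to 46 µM (MIPE, 11-point) or 0.59 nM-46 µM (NPC, 8-point) in primary screens, 11-point in follow-ups.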
On the technique in general: In qHTS, concentration-response curves come from the screen itself.

The nature of assay [2]: qHTS of pediatric cancer cell lines to identify multiple opportunities for drug repurposing: Primary screen for RD cells (AID 1347104). Also: nearly all actives have a fitted effect of over 55% in size. Also: potency is read from the fitted curve at half-maximal effect. The gist of the method: (§1)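 ATP-based luminescence (CellTiter-Glo) quantifies viability after a 48-hour exposure. Compounds are dosed across 8 or 11 final concentrations; DMSO and 2.3 µM bortezomib serve as controls.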
The nature of assay [3]: qHTS of pediatric cancer cell lines to identify multiple opportunities for drug repurposing: Primary screen for control Hh wild type fibroblast cells (AID 1347106).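 Also: series mostly up to about 46 µM; a drop in luminescence marks cytotoxicity and a rise apparent proliferation; nearly all actives have a fitted effect of over 55% in size.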 The gist of the method: (§2)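 Viability after 48 h compound treatment at 37C, 500-1,000 cells/well, read as ATP luminescence with CellTiter-Glo. Primary screens used 11-point (MIPE, 0.78 nM-46 µM) or 8-point (NPC, 0.59 nM-46 µM) final concentrations; follow-up screens used 11-point dilutions.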

The nature of assay [4]: qHTS of pediatric cancer cell lines to identify multiple opportunities for drug repurposing: Primary screen for Rh30 cells (AID 1347107). Also: series mostly up to about 46 µM; nearly all actives have a fitted effect of over 75% in size. A digest of the protocol:
as §2

The nature of assay [5]: qHTS of pediatric cancer cell lines to identify multiple opportunities for drug repurposing: Primary screen for MG 63 (6-TG R) cells (AID 1347105). Also: nearly all actives have a fitted effect of over 50% in size. Also: potency is read from the fitted curve at half-maximal effect. A digest of the protocol:
as §1

A short description of assay [6]: qHTS of pediatric cancer cell lines to identify multiple opportunities for drug repurposing: Confirmatory screen for NB1643 cells (AID 1347109). Also: potency is read from the fitted curve at half-maximal effect; nearly all actives have a fitted effect of over 45% in size. The gist of the method: as §2
A short description of assay [7]: qHTS of pediatric cancer cell lines to identify multiple opportunities for drug repurposing: Confirmatory screen for SK-N-MC cells (AID 1347111).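 Also: potency is read from the fitted curve at half-maximal effect; cells exposed to compound for 48 h before the readout; nearly all actives have a fitted effect of over 70% in size.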 The gist of the method: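 SK-N-MC cells at 500-1,000 cells/well in growth media were pre-incubated 5 h, then exposed to compounds at 11-point dilutions for 48 h at 37 degrees C, 5% CO2. Viability was read as CellTiter-Glo luminescence.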

The nature of assay [8]: qHTS of pediatric cancer cell lines to identify multiple opportunities for drug repurposing: Confirmatory screen for LAN-5 cells (AID 1347113). Also: potency is read from the fitted curve at half-maximal effect; nearly all actives have a fitted effect of over 65% in size. A digest of the protocol:
as §2

Assay [9] in a line: qHTS of pediatric cancer cell lines to identify multiple opportunities for drug repurposing: Confirmatory screen for NB-EBc1 cells (AID 1347115). Also: potency is read from the fitted curve at half-maximal effect; nearly all actives have a fitted effect of over 45% in size. A digest of the protocol: as §2
The nature of assay [10]: qHTS of pediatric cancer cell lines to identify multiple opportunities for drug repurposing: Confirmatory screen for U-2 OS cells (AID 1347122). Also: nearly all actives have a fitted effect of over 65% in size. Also: potency is read from the fitted curve at half-maximal effect. A digest of the protocol:
as §2

Assay [11] can be described thus: qHTS of pediatric cancer cell lines to identify multiple opportunities for drug repurposing: Confirmatory screen for Rh18 cells (AID 1347125). Also: potency is read from the fitted curve at half-maximal effect; nearly all actives have a fitted effect of over 55% in size. The gist of the method:
as §2

Assay [12] in a line: qHTS of pediatric cancer cell lines to identify multiple opportunities for drug repurposing: Primary screen for Rh41 cells (AID 1347108). Also: nearly all actives have a fitted effect of over 70% in size. Also: potency is read from the fitted curve at half-maximal effect. A digest of the protocol:
as §1

Assay [13] in a line: qHTS of pediatric cancer cell lines to identify multiple opportunities for drug repurposing: Confirmatory screen for A673 cells (AID 1347110). Also: potency is read from the fitted curve at half-maximal effect; nearly all actives have a fitted effect of over 65% in size. The gist of the method:
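qHTS titration format: primary MIPE 0.78 nM-46 µM (11 pts), NPC 0.59 nM-46 µM; confirmation 11 pts. 48 h, CTG luminescence.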

Assay [14] in a line: qHTS of pediatric cancer cell lines to identify multiple opportunities for drug repurposing: Confirmatory screen for DAOY cells (AID 1347114). Also: potency is read from the fitted curve at half-maximal effect; nearly all actives have a fitted effect of over 65% in size. The gist of the method:
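Viability measured as metabolically active cells via CellTiter-Glo luminescence following 48 hours of compound exposure, 11-point dilutions in confirmatory testing. 500-1,000 cells/well plated 5 hours before dosing; controls were DMSO and 2.3 µM bortezomib.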

A short description of assay [15]: qHTS of pediatric cancer cell lines to identify multiple opportunities for drug repurposing: Confirmatory screen for MG 63 (6-TG R) cells (AID 1347119). Also: potency is read from the fitted curve at half-maximal effect; nearly all actives have a fitted effect of over 55% in size. A digest of the protocol:
as §2

Assay [16] can be described thus: qHTS of pediatric cancer cell lines to identify multiple opportunities for drug repurposing: Confirmatory screen for control Hh wild type fibroblast cells (AID 1347121). Also: potency is read from the fitted curve at half-maximal effect; nearly all actives have a fitted effect of over 70% in size. A digest of the protocol:
as §2

Assay [17] can be described thus: qHTS of pediatric cancer cell lines to identify multiple opportunities for drug repurposing: Confirmatory screen for Rh41 cells (AID 1347123).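 Also: potency is read from the fitted curve at half-maximal effect; 48 h compound exposure; nearly all actives have a fitted effect of over 60% in size.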 The gist of the method: as §2
A short description of assay [18]: qHTS of pediatric cancer cell lines to identify multiple opportunities for drug repurposing: Confirmatory screen for RD cells (AID 1347124). A digest of the protocol:
as §2

Assay [19] is described as follows: qHTS of pediatric cancer cell lines to identify multiple opportunities for drug repurposing: Confirmatory screen for Rh30 cells (AID 1347126). The gist of the method: as §2
Assay [20] can be described thus: qHTS of pediatric cancer cell lines to identify multiple opportunities for drug repurposing: Confirmatory screen for Saos-2 cells (AID 1347127). Also: potency is read from the fitted curve at half-maximal effect; nearly all actives have a fitted effect of over 60% in size. The gist of the method:
as §2

Take `Cc1[nH]cnc1-c1ccc(Cl)cc1`: the Potency entry in assay [1], in assay [2], in assay [3] and in [4] was “inactive” in each case.

Consider `CC(=O)Oc1ccc(C2(c3ccc(OC(C)=O)cc3)Oc3ccccc3NC2=O)cc1`, for which the Potency in assay [1] was 12.3 µM (active); in assay [5], 4.22 µM (active).

On to `C[C@@H](O[C@H]1OCCN(Cc2n[nH]c(=O)[nH]2)[C@H]1c1ccc(F)cc1)c1cc(C(F)(F)F)cc(C(F)(F)F)c1`, for which the Potency in assay [1] was 27.6 µM (active); in assay [2], 26.6 µM (active). For the same compound, the Potency result in assay [3] and in assay [4] was “inactive” throughout.

Turning to `O=[N+]([O-])c1ccc(O)c2ncccc12`, the Potency is 5.5 µM (active) in [1]; 5.31 µM (active) in assay [2]; 6.68 µM (active) in assay [5]; 14.7 µM (active) in assay [6]; 8.27 µM (active) in assay [7]; 9.27 µM (active) in assay [8]. Also, the Potency was 7.37 µM (active) in [9] and 10.4 µM (active) in assay [11]. In addition, the Potency result in assay [10] is “inactive”.

Turning to `CC(=O)N(c1onc(C)c1C)S(=O)(=O)c1ccc(N)cc1`, the Potency entry in assay [1], in assay [5], in assay [3], in [4] and in assay [12] was “inactive” in each case.

On to `O=C(Nc1ccc(Cl)cc1)Nc1ccc(Cl)c(Cl)c1`, for which the Potency was 24.6 µM (active) in assay [1] and 23.7 µM (active) in [2]. In assay [3], the Potency result is “inactive”.

For `CN1CC[C@H](c2c(O)cc(O)c3c(=O)cc(-c4ccccc4Cl)oc23)[C@H](O)C1`, the Potency was 0.276 µM (active) in assay [1] and 0.596 µM (active) in assay [2]. For the same compound, the Potency result in assay [3] and in assay [4] was “inactive” throughout.

For the compound `CC1(C)OC(=O)Nc2ccc(Br)cc21`, the Potency entry in assay [1], in assay [5], in assay [3] and in assay [4] was “inactive” in each case.

On to `CN1CC(=O)N2[C@H](c3ccc4c(c3)OCO4)c3[nH]c4ccccc4c3C[C@@H]2C1=O`, for which the Potency entry in assay [1], in assay [5], in assay [3], in assay [4] and in assay [12] was “inactive” each time.

With `CCOC(=O)c1ccc(NC(=O)CN2CCCCC2)cc1`, the Potency entry in assay [1], in [5], in assay [3], in assay [4] and in [12] was “inactive” in each case.

As for `Cc1cc(OCCOCC[N+](C)(C)Cc2ccccc2)ccc1C(C)(C)CC(C)(C)C`, the Potency in [1] was 4.37 µM (active); in [2], 18.8 µM (active); in [6] it was 8.27 µM (active); in assay [13], 1.04 µM (active); in assay [7] it was 2.61 µM (active); in assay [8] it was 9.27 µM (active). The Potency in assay [14] was 11.7 µM (active); in assay [9], 16.5 µM (active); in assay [15], 9.27 µM (active); in assay [16], 20.8 µM (active); in assay [10], 23.3 µM (active); in [17] it was 7.37 µM (active). Besides, the Potency was 10.4 µM (active) in [18], 18.5 µM (active) in assay [11], 13.1 µM (active) in assay [19] and 7.37 µM (active) in [20]. Also, the Potency entry in assay [3] is “inactive”.

Consider `COC(=O)c1cc(Cl)c(NC(C)=O)cc1OC`, for which the Potency result in assay [1], in assay [5], in assay [3], in assay [4] and in assay [12] was “inactive” throughout.

For `CCCCCCCCCCCCCCCCCCNC(=O)OC1CCN(C(=O)OC[C@H](COC(=O)N(Cc2cccc[n+]2CC)C(=O)c2ccccc2OC)OC)CC1`, the Potency in assay [1] is 11 µM (active); in assay [2], 23.7 µM (active). Moreover, the Potency result in assay [3] was “inactive”.

For the compound `CCO[C@H](Cc1ccc(OCCc2ccc(OS(C)(=O)=O)cc2)cc1)C(=O)O`, the Potency entry in assay [1], in assay [5], in assay [3], in assay [4] and in assay [12] was “inactive” in each case.

In the case of `O=C(CCCCC(=O)Nc1c(I)cc(I)c(C(=O)O)c1I)Nc1c(I)cc(I)c(C(=O)O)c1I`, the Potency entry in assay [1], in assay [5], in assay [3], in [4] and in [12] was “inactive” throughout.

In the case of `CN(C)CCOC1=Cc2ccccc2Sc2ccc(Cl)cc21`, the Potency in assay [1] is 24.6 µM (active). Also, the Potency result in assay [5], in assay [3], in [4] and in assay [12] was “inactive” each time.

In the case of `CCCCCCCCCCCCCCCC[n+]1ccccc1`, the Potency in assay [1] was 2.46 µM (active); in [2] it was 13.3 µM (active); in assay [12], 11.9 µM (active).

Take `CCCCCC1Nc2cc(C(F)(F)F)c(S(N)(=O)=O)cc2S(=O)(=O)N1` (stereo not given): the Potency entry in assay [1], in assay [5], in assay [3] and in assay [4] was “inactive” in each case.

Consider `OCc1c[nH]c2ccccc12`, for which the Potency entry in [1], in assay [5], in [3] and in assay [4] was “inactive” in each case.

For the compound `C[C@H](N)C(=O)N[C@@H](C)C(=O)NC1[C@H]2CN(c3nc4c(cc3F)c(=O)c(C(=O)O)cn4-c3ccc(F)cc3F)C[C@@H]12` (stereo not given in full), the Potency entry in assay [1], in [2], in assay [3], in assay [4] and in assay [12] was “inactive” each time.

Regarding `CCOC(=O)C1=C(C)NC(C)=C(C(=O)OCC)C1c1ccccc1/C=C/C(=O)OC(C)(C)C`, the Potency is 15.5 µM (active) in assay [1] and 26.6 µM (active) in [5]. Moreover, the Potency entry in assay [3] and in [4] was “inactive” each time.

Source of the values: PubChem BioAssay (NCATS).
